{"source": "PubChem BioAssay AID1159580", "about": "(chemical genetic matrix, 2015)", "test": "chemical genetic growth profiling, strain panel (AID 1159580);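 further: tested at 20 µM; growth read once vehicle control cultures reached saturation at 30 °C; 1 = growth at the plate median or of vehicle wells; lower values mean less growth of the strain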", "settings": "growth OD", "note": "About 2,000 (36%) of roughly 5,500 compounds were called active. About 18% were inconclusive and are not listed. The list shows a part of the results. A number with no mark means an inactive call. No stated cut-off is given here; in the data, active means normalized growth mostly below about 0.91 (no sharp cut-off); inconclusive means no clear call, values can overlap the other calls; inactive means mostly above about 0.92."}
{"compound": "CCCCOC(=O)c1ccccc1C(=O)OCCCC", "values": [{"measurement": "normalized growth", "setting": "S. cerevisiae deletion strains, locus YJR066W, strain TOR1, hits give low values", "value": 0.92}, {"measurement": "normalized growth", "setting": "S. cerevisiae deletion strains, locus YJR075W, strain HOC1, hits give low values", "value": 0.991}, {"measurement": "normalized growth", "setting": "S. cerevisiae deletion strains, locus YKL009W, strain mrt4, hits give low values", "value": 0.941}, {"measurement": "normalized growth", "setting": "S. cerevisiae deletion strains, locus YKL068W, hits give low values", "value": 0.977}, {"measurement": "normalized growth", "setting": "S. cerevisiae deletion strains, locus YKL085W, strain MDH1 (second series), hits give low values", "value": 0.984}, {"measurement": "normalized growth", "setting": "S. cerevisiae deletion strains, locus YKL085W, strain MDH1, hits give low values", "value": 0.984}, {"measurement": "normalized growth", "setting": "S. cerevisiae deletion strains, locus YKL160W, strain elf1, hits give low values", "value": 0.985}, {"measurement": "normalized growth", "setting": "S. cerevisiae deletion strains, locus YKL190W, strain CNB1, hits give low values", "value": 0.972}, {"measurement": "normalized growth", "setting": "S. cerevisiae deletion strains, locus YKR001C, strain vps1, hits give low values", "value": 0.983}, {"measurement": "normalized growth", "setting": "S. cerevisiae deletion strains, locus YKR026C, strain gcn3, hits give low values", "value": 0.986}, {"measurement": "normalized growth", "setting": "S. cerevisiae deletion strains, locus YKR091W, strain srl3, hits give low values", "value": 0.982}, {"measurement": "normalized growth", "setting": "S. cerevisiae deletion strains, locus YLL001W, strain dnm1, hits give low values", "value": 0.987}, {"measurement": "normalized growth", "setting": "S. cerevisiae deletion strains, locus YLL026W, hits give low values", "value": 0.982}, {"measurement": "normalized growth", "setting": "S. cerevisiae deletion strains, locus YLL041C, strain sdh2, hits give low values", "value": 0.975}, {"measurement": "normalized growth", "setting": "S. cerevisiae deletion strains, locus YLR027C, strain aat2, hits give low values", "value": 0.974}, {"measurement": "normalized growth", "setting": "S. cerevisiae deletion strains, locus YLR039C, strain RIC1, hits give low values", "value": 0.941}, {"measurement": "normalized growth", "setting": "S. cerevisiae deletion strains, locus YLR058C, strain SHM2, hits give low values", "value": 0.968}, {"measurement": "normalized growth", "setting": "S. cerevisiae deletion strains, locus YLR102C, strain apc9, hits give low values", "value": 0.982}, {"measurement": "normalized growth", "setting": "S. cerevisiae deletion strains, locus YLR113W, strain HOG1, hits give low values", "value": 0.89}, {"measurement": "normalized growth", "setting": "S. cerevisiae deletion strains, locus YLR221C, strain rsa3, hits give low values", "value": 0.957}, {"measurement": "normalized growth", "setting": "S. cerevisiae deletion strains, locus YLR258W, strain gsy2, hits give low values", "value": 0.974}, {"measurement": "normalized growth", "setting": "S. cerevisiae deletion strains, locus YLR262C, strain YPT6 (second series), hits give low values", "value": "0.838 (active)"}, {"measurement": "normalized growth", "setting": "S. cerevisiae deletion strains, locus YLR262C, strain YPT6, hits give low values", "value": 0.931}, {"measurement": "normalized growth", "setting": "S. cerevisiae deletion strains, locus YLR268W, strain sec22, hits give low values", "value": 0.96}, {"measurement": "normalized growth", "setting": "S. cerevisiae deletion strains, locus YLR320W, strain mms22, hits give low values", "value": 0.924}, {"measurement": "normalized growth", "setting": "S. cerevisiae deletion strains, locus YLR330W, strain CHS5, hits give low values", "value": 0.977}, {"measurement": "normalized growth", "setting": "S. cerevisiae deletion strains, locus YLR342W, strain FKS1 (second series), hits give low values", "value": 0.875}, {"measurement": "normalized growth", "setting": "S. cerevisiae deletion strains, locus YLR342W, strain FKS1, hits give low values", "value": 0.948}, {"measurement": "normalized growth", "setting": "S. cerevisiae deletion strains, locus YLR357W, strain rsc2, hits give low values", "value": 1.02}, {"measurement": "normalized growth", "setting": "S. cerevisiae deletion strains, locus YLR370C, strain arc18, hits give low values", "value": 0.99}, {"measurement": "normalized growth", "setting": "S. cerevisiae deletion strains, locus YLR371W, strain rom2, hits give low values", "value": 0.974}, {"measurement": "normalized growth", "setting": "S. cerevisiae deletion strains, locus YLR384C, strain iki3, hits give low values", "value": 0.99}, {"measurement": "normalized growth", "setting": "S. cerevisiae deletion strains, locus YLR418C, strain cdc73, hits give low values", "value": 0.978}, {"measurement": "normalized growth", "setting": "S. cerevisiae deletion strains, locus YML016C, strain PPZ1, hits give low values", "value": 0.992}, {"measurement": "normalized growth", "setting": "S. cerevisiae deletion strains, locus YML032C, strain rad52, hits give low values", "value": 0.982}, {"measurement": "normalized growth", "setting": "S. cerevisiae deletion strains, locus YML120C, strain ndi1, hits give low values", "value": 0.983}, {"measurement": "normalized growth", "setting": "S. cerevisiae deletion strains, locus YML124C, strain tub3, hits give low values", "value": 0.975}, {"measurement": "normalized growth", "setting": "S. cerevisiae deletion strains, locus YMR058W, strain fet3, hits give low values", "value": 0.992}, {"measurement": "normalized growth", "setting": "S. cerevisiae deletion strains, locus YMR078C, strain ctf18, hits give low values", "value": 0.979}, {"measurement": "normalized growth", "setting": "S. cerevisiae deletion strains, locus YMR125W, strain sto1, hits give low values", "value": 0.969}, {"measurement": "normalized growth", "setting": "S. cerevisiae deletion strains, locus YMR129W, hits give low values", "value": 0.98}, {"measurement": "normalized growth", "setting": "S. cerevisiae deletion strains, locus YMR205C, strain PFK2, hits give low values", "value": 0.949}, {"measurement": "normalized growth", "setting": "S. cerevisiae deletion strains, locus YMR223W, strain ubp8, hits give low values", "value": 0.975}, {"measurement": "normalized growth", "setting": "S. cerevisiae deletion strains, locus YMR231W, strain pep5, hits give low values", "value": 0.996}, {"measurement": "normalized growth", "setting": "S. cerevisiae deletion strains, locus YMR263W, strain SAP30, hits give low values", "value": 0.977}, {"measurement": "normalized growth", "setting": "S. cerevisiae deletion strains, locus YMR307W, strain GAS1, hits give low values", "value": 0.713}, {"measurement": "normalized growth", "setting": "S. cerevisiae deletion strains, locus YNL067W, strain RPL9B, hits give low values", "value": 0.979}, {"measurement": "normalized growth", "setting": "S. cerevisiae deletion strains, locus YNL071W, strain lat1, hits give low values", "value": 0.944}, {"measurement": "normalized growth", "setting": "S. cerevisiae deletion strains, locus YNL128W, strain TEP1, hits give low values", "value": 0.98}, {"measurement": "normalized growth", "setting": "S. cerevisiae deletion strains, locus YNL153C, strain GIM3, hits give low values", "value": 0.998}, {"measurement": "normalized growth", "setting": "S. cerevisiae deletion strains, locus YNL183C, strain NPR1, hits give low values", "value": 0.911}, {"measurement": "normalized growth", "setting": "S. cerevisiae deletion strains, locus YNL209W, strain ssb2, hits give low values", "value": 0.99}, {"measurement": "normalized growth", "setting": "S. cerevisiae deletion strains, locus YNL233W, strain BNI4, hits give low values", "value": 0.994}, {"measurement": "normalized growth", "setting": "S. cerevisiae deletion strains, locus YNL248C, strain rpa49, hits give low values", "value": 0.987}, {"measurement": "normalized growth", "setting": "S. cerevisiae deletion strains, locus YNL250W, strain rad50, hits give low values", "value": 0.961}, {"measurement": "normalized growth", "setting": "S. cerevisiae deletion strains, locus YNL271C, strain bni1, hits give low values", "value": 0.978}, {"measurement": "normalized growth", "setting": "S. cerevisiae deletion strains, locus YNL298W, strain CLA4, hits give low values", "value": 0.966}, {"measurement": "normalized growth", "setting": "S. cerevisiae deletion strains, locus YNL307C, strain MCK1, hits give low values", "value": 0.952}, {"measurement": "normalized growth", "setting": "S. cerevisiae deletion strains, locus YNL322C, strain KRE1 (second series), hits give low values", "value": 0.981}, {"measurement": "normalized growth", "setting": "S. cerevisiae deletion strains, locus YNL322C, strain KRE1, hits give low values", "value": 0.978}, {"measurement": "normalized growth", "setting": "S. cerevisiae deletion strains, locus YNR049C, strain mso1, hits give low values", "value": 0.976}, {"measurement": "normalized growth", "setting": "S. cerevisiae deletion strains, locus YNR052C, strain pop2, hits give low values", "value": 0.971}, {"measurement": "normalized growth", "setting": "S. cerevisiae deletion strains, locus YOL006C, strain TOP1, hits give low values", "value": 0.94}, {"measurement": "normalized growth", "setting": "S. cerevisiae deletion strains, locus YOL012C, strain htz1", "value": 0.914}, {"measurement": "normalized growth", "setting": "S. cerevisiae deletion strains, locus YOL147C, strain pex11, hits give low values", "value": 0.976}, {"measurement": "normalized growth", "setting": "S. cerevisiae deletion strains, locus YOR001W, strain rrp6, hits give low values", "value": 0.979}, {"measurement": "normalized growth", "setting": "S. cerevisiae deletion strains, locus YOR061W, strain CKA2, hits give low values", "value": 0.984}, {"measurement": "normalized growth", "setting": "S. cerevisiae deletion strains, locus YOR069W, strain VPS5, hits give low values", "value": 0.977}, {"measurement": "normalized growth", "setting": "S. cerevisiae deletion strains, locus YOR070C, strain gyp1, hits give low values", "value": 0.983}, {"measurement": "normalized growth", "setting": "S. cerevisiae deletion strains, locus YOR080W, strain dia2, hits give low values", "value": 0.99}, {"measurement": "normalized growth", "setting": "S. cerevisiae deletion strains, locus YOR083W, strain WHI5, hits give low values", "value": 0.98}, {"measurement": "normalized growth", "setting": "S. cerevisiae deletion strains, locus YOR106W, strain vam3, hits give low values", "value": 0.916}, {"measurement": "normalized growth", "setting": "S. cerevisiae deletion strains, locus YOR136W, strain idh2, hits give low values", "value": 0.988}, {"measurement": "normalized growth", "setting": "S. cerevisiae deletion strains, locus YOR144C, strain elg1, hits give low values", "value": 0.973}, {"measurement": "normalized growth", "setting": "S. cerevisiae deletion strains, locus YOR184W, strain ser1, hits give low values", "value": 0.943}, {"measurement": "normalized growth", "setting": "S. cerevisiae deletion strains, locus YOR231W, strain MKK1, hits give low values", "value": 0.945}, {"measurement": "normalized growth", "setting": "S. cerevisiae deletion strains, locus YOR265W, strain rbl2, hits give low values", "value": 0.986}, {"measurement": "normalized growth", "setting": "S. cerevisiae deletion strains, locus YOR270C, strain vph1, hits give low values", "value": 0.846}, {"measurement": "normalized growth", "setting": "S. cerevisiae deletion strains, locus YOR290C, strain snf2, hits give low values", "value": 0.975}, {"measurement": "normalized growth", "setting": "S. cerevisiae deletion strains, locus YOR316C, strain cot1, hits give low values", "value": 0.977}, {"measurement": "normalized growth", "setting": "S. cerevisiae deletion strains, locus YPL055C, strain LGE1, hits give low values", "value": 0.967}, {"measurement": "normalized growth", "setting": "S. cerevisiae deletion strains, locus YPL078C, strain atp4, hits give low values", "value": 0.98}, {"measurement": "normalized growth", "setting": "S. cerevisiae deletion strains, locus YPL106C, strain sse1, hits give low values", "value": 1.02}, {"measurement": "normalized growth", "setting": "S. cerevisiae deletion strains, locus YPL240C, strain hsp82, hits give low values", "value": 0.969}, {"measurement": "normalized growth", "setting": "S. cerevisiae deletion strains, locus YPL241C, strain CIN2, hits give low values", "value": 0.976}, {"measurement": "normalized growth", "setting": "S. cerevisiae deletion strains, locus YPL256C, strain CLN2, hits give low values", "value": 0.973}, {"measurement": "normalized growth", "setting": "S. cerevisiae deletion strains, locus YPR119W, strain clb2, hits give low values", "value": 0.974}, {"measurement": "normalized growth", "setting": "S. cerevisiae deletion strains, locus YPR141C, strain kar3, hits give low values", "value": 0.978}, {"measurement": "normalized growth", "setting": "S. cerevisiae deletion strains, locus YPR163C, strain tif3, hits give low values", "value": 0.97}, {"measurement": "normalized growth", "setting": "S. cerevisiae deletion strains, locus YPR167C, strain met16, hits give low values", "value": 0.984}, {"measurement": "normalized growth", "setting": "S. cerevisiae deletion strains, strain wtn01, hits give low values", "value": 0.965}, {"measurement": "normalized growth", "setting": "S. cerevisiae strains, strain wild type, hits give low values", "value": 0.987}]}
